Results taken from PubChem BioAssay (NCATS).
Inconclusive results are not listed. Where a call stands in place of a potency, no number is given. Active and inactive are the calls of the source. Calls follow the shape of the dose curve; as a rule, active = well fitted inhibition curve with a large enough effect; inconclusive = small, poorly fitted or top-dose-only effect; inactive = flat fitted curve, though single readings scatter.

Assay: qHTS to identify inhibitors of the type 1 interferon - major histocompatibility complex class I in skeletal muscle: primary screen against the NCATS LOPAC collection (AID 1347405);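 also: lytic HiBiT luminescence reporting HLA-B protein level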
Settings: iHSKM muscle cells, IFN-b-induced MHC-I HiBiT luminescence, 24 h; series mostly up to 45.9 µM
Excerpt: Assay Submitter (PI): Travis B. Kinder Ph.D. & James Inglese Ph.D.
Assay Development and Screening Technology Laboratory (ADST)
National Center for Advancing Translational Sciences (NCATS), Rockville, MD
National Institute of Health (NIH), Bethesda, Maryland
Idiopathic inflammatory myopathies, collectively referred to as myositis, are a group of rare autoimmune diseases characterized by skeletal muscle inflammation, weakness, and usually accompanied by systemic pathologies of the skin, lungs, or vasculature. Current immunosuppressive therapies and glucocorticoids are often not curative and are accompanied by harsh side effects, especially in children with juvenile myositis. We initiated a drug repurposing and development program to identify more targeted, less toxic therapeutics to treat myositis. Although its cause is not known, muscle from a subset of patients have an abundance of the inflammatory type 1 interferon (IFN) and a down-stream product major histocompatibility complex class I (MHC class I), which are both thought to contribute to damage and weakness. We conducted quantitative high throughput screening on 6,576 compounds (4,679 unique) through a series of cell-based assays to identify those that inhibit the IFN-stimulated expression of MHC class I in muscle precursor cells (myoblasts). The compound identification and evaluation strategy utilized a primary screen with reporter-tagged MHC class I in genome-engineered myoblasts, ATP content counter screen for viability, HLA-ABC immunofluorescence secondary screen, and HLA-B RT-qPCR tertiary screen.
The primary screen utilized CRISPR/Cas9 genome-engineering of immortalized human myoblasts, C25cl48, where a pro-luminescent reporter HiBit was fused to the C-terminus of endogenous MHC class I allele HLA-B*08:01 (HLA-B HiBit myoblasts). HiBit is an 11 amino acid fragment of NanoLuc luminescent reporter (Promega Corporation), and when complexed to the larger LgBit fragment, the reconstituted enzyme produces light in the presence of furimazine substrate (Schwinn et al., 2018). Briefly, HLA-B HiBit myoblasts were plated into 1536-well plates, treated with 4.0 ng/ml human IFN-beta and 1,280 compounds from the Library of Pharmacologically Active Compounds 1280 library (LOPAC1280, Sigma Aldrich) in a 7-point, 1:4.3 titration with a high final concentration of 46 uM. After 24 hrs of treatment, cells were assayed by Nano-Glo HiBiT Lytic Detection System (Promega) and luminescence measured by a ViewLux 1430 Ultra HTS (Perkin Elmer).
Schwinn MK, Machleidt T, Zimmerman K, Eggers CT, Dixon AS, Hurst R, Hall MP, Encell LP, Binkowski BF, Wood K V. 2018. CRISPR-Mediated Tagging of Endogenous Proteins with a Luminescent Peptide. ACS Chem Biol 13:467-474. doi:10.1021/acschembio.7b00549
PROTOCOL TABLE (as described by Inglese et al., 2007)
SEQUENCE No. (e.g., 1, 2, 3, etc.); […] (e.g., Cells, Incubation, Reagent, etc.); VALUE; DESCRIPTION
1a; Cells; 5 uL; Use a Multidrop Combi (Thermo Scientific) to seed 350 cells/well into nine Greiner 1536 well white/solid bottom, high base, TC plates in 5 ul/well of iHSKM growth medium (GM) without dexamethasone into columns 1+2. Add metal lids with gas-exchange holes
1b; Cells; 5 uL; Use a Multidrop Combi (Thermo Scientific) to seed 350 cells/well into nine Greiner 1536 well white/solid bottom, high base, TC plates in 5 ul/well of iHSKM GM without dexamethasone + 4 ng/ml IFN-b into columns 3 - 48. Add metal lids with gas-exchange holes
2; Incubate; 1 hr; Incubate at 37 C, 5% CO2, 95% RH
3; Compounds; 23 nl; Use Pin Tool (Wako) to transfer DMSO control, ruxolitinib IFN-b inhibitor control [High Concentration = 80 uM final, 16-pt, 1:2 in duplicate], and library compounds in DMSO
4; Incubate; 24 hrs; Incubate at 37 C, 5% CO2, 95% RH
5; Dispense; 2.5 ul; Use BioRAPTR FRD (Beckman Coulter) to add HiBit lytic reagent
6; Incubate; 10 min; Incubate in the dark at ambient temperature for lysis
[…]
Potency is read from the fitted curve at half-maximal effect.

| Compound | Potency |
| --- | --- |
| CC1=C(/C=C/C(C)=C/C=C/C(C)=C/C(=O)O)C(C)(C)CCC1 | inactive |
| C[C@H]1O[C@@H](n2cc(F)c(=O)[nH]c2=O)[C@H](O)[C@@H]1O | inactive |
| CC(=O)OCC(=O)[C@@]1(O)CC[C@H]2[C@@H]3CCC4=CC(=O)CC[C@]4(C)[C@H]3C(=O)C[C@@]21C | inactive |
| CN(C)CC[C@@H](c1ccc(Cl)cc1)c1ccccn1 | inactive |
| CC(C)(C)[C@]1(O)CCN2C[C@H]3c4ccccc4CCc4cccc(c43)[C@@H]2C1 | inactive |
| Nc1ncnc2c1ncn2[C@@H]1O[C@H](CO)[C@@H](O)[C@H]1O | inactive |
| CCN(CC)CCNC(=O)c1cc(Cl)c(N)cc1OC | inactive |
| CC(C(O)c1ccc(O)cc1)N1CCC(Cc2ccccc2)CC1 (stereo not given) | inactive |
| CNCCCC1c2ccccc2C=Cc2ccccc21 | inactive |
| C=Cc1c(C)c2cc3[nH]c(cc4nc(cc5nc(cc1[nH]2)C(C)=C5CCC(=O)O)C(CCC(=O)O)=C4C)c(C)c3C=C | inactive |
| NC(=O)c1ncn([C@@H]2O[C@H](CO)[C@@H](O)[C@H]2O)n1 | inactive |
| CC(C)(C(=O)O)c1ccc(C(O)CCCN2CCC(C(O)(c3ccccc3)c3ccccc3)CC2)cc1 (stereo not given) | inactive |
| CC(C)C(=O)c1c(C(C)C)nn2ccccc12 | inactive |
| O=C1NC(=O)[C@@]2(CCOc3ccc(F)cc32)N1 | inactive |
| CCCCc1ncc(/C=C(\Cc2cccs2)C(=O)O)n1Cc1ccc(C(=O)O)cc1 | inactive |
| O=C1N=C(O)CN1/N=C/c1ccc(-c2ccc([N+](=O)[O-])cc2)o1 | inactive |
| COc1ccc(Cl)cc1C(=O)NCCc1ccc(S(=O)(=O)NC(=O)NC2CCCCC2)cc1 | inactive |
| Nc1cc(=O)[nH]c(N)n1 | inactive |
| CC(CN(C)C)CN1c2ccccc2CCc2ccccc21 (stereo not given) | inactive |
| CC(CN1c2ccccc2Sc2ccccc21)N(C)C (stereo not given) | inactive |

| Compound | Potency |
| --- | --- |
| C#CCN(C)Cc1ccccc1 | inactive |
| C[C@H](NC(CCc1ccccc1)C(=O)O)C(=O)N1CCC[C@H]1C(=O)O (stereo not given in full) | inactive |
| CNC(=O)Oc1ccc2c(c1)[C@]1(C)CCN(C)[C@@H]1N2C | inactive |
| CC(=O)c1ccc2c(c1)N(CCCN(C)C)c1ccccc1S2 | inactive |
| CC(C)NC[C@H](O)c1ccc(O)c(O)c1 | inactive |
| CCCCN(CCCC)CC(O)c1cc(Cl)cc2c1-c1ccc(Cl)cc1/C2=C/c1ccc(Cl)cc1 (stereo not given) | inactive |
| COCCOC(=O)C1=C(C)NC(C)=C(C(=O)OC/C=C/c2ccccc2)C1c1cccc([N+](=O)[O-])c1 (stereo not given) | 22.4 µM (active) |
| CC1=C(CC(=O)O)c2cc(F)ccc2/C1=C\c1ccc(S(C)(=O)=O)cc1 | inactive |
| CN(C)CCC=C1c2ccccc2CCc2ccccc21 | inactive |
| Cc1cc(N)c2ccccc2[n+]1CCCCCCCCCC[n+]1c(C)cc(N)c2ccccc21 | inactive |
| C[C@](N)(Cc1ccc(O)cc1)C(=O)O | inactive |
| CN(C)CCOC(C)(c1ccccc1)c1ccccn1 (stereo not given) | inactive |
| CCN(CC)CCOC(=O)C1(C2CCCCC2)CCCCC1 | inactive |
| CC(C)(C)c1onc(OCP(=O)(O)O)c1CC(N)C(=O)O (stereo not given) | inactive |
| CCN(CC)C(C)CN1c2ccccc2Sc2ccccc21 (stereo not given) | inactive |
| CC1=C(CC(=O)O)c2cc(F)ccc2/C1=C\c1ccc(S(C)=O)cc1 (stereo not given) | inactive |
| CCN(CC)CCNC(=O)c1c(C)[nH]c(/C=C2\C(=O)Nc3ccc(F)cc32)c1C | 10 µM (active) |
| C[C@]12CC[C@@H]3c4ccc(O)cc4CC[C@H]3[C@@H]1CCC2=O | inactive |
| CC(C)c1c(C(=O)Nc2ccccc2)c(-c2ccccc2)c(-c2ccc(F)cc2)n1CC[C@@H](O)C[C@@H](O)CC(=O)O | inactive |
| NC(N)=NCCC[C@H](N)C(=O)O | inactive |
